Assay results reported in the supplement of paper PMC12350171.
Where a name gives a salt, the structure may show the parent alone.

Tested on: Haemophilus parainfluenzae
Assay: growth AUC normalised to DMSO control (fraction of control); higher = less growth inhibition, active = hit call of the paper
Details: 20 µM;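 active = AUC significantly below DMSO controls by Student t-fit with adjusted P under 0.01; inactive = not significantly reduced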
Outline: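 Three biological replicates were carried out, with OD578 read hourly for 24 h. Before inoculation at a starting OD578 of 0.01, pathogens were passaged anaerobically twice; plates were pre-reduced mGAM containing 20 μM compound and 1% DMSO, sealed with breathable membranes, and the Haemophilus parainfluenzae medium carried added hemin and NAD. Area under each growth curve was calculated by the trapezoidal rule up to the exponential-to-stationary transition and normalised to DMSO controls on the same plate.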

| Compound | growth AUC normalised to DMSO control |
| --- | --- |
| O=C(O)Cc1cc(I)c(Oc2ccc(O)c(I)c2)c(I)c1 [Tiratricol] | 0.896 (inactive) |
| Cc1cc(-c2ccccc2)nnc1NCCN1CCOCC1 [Minaprine dihydrochloride] | 0.991 (inactive) |
| CCCCC(C)(O)C/C=C/[C@H]1[C@H](O)CC(=O)[C@@H]1CCCCCCC(=O)OC (mixture of isomers) [Misoprostol] | 1.02 (inactive) |
| CCCCNc1cc(C(=O)O)cc(S(N)(=O)=O)c1Oc1ccccc1 [Bumetanide] | 0.991 (inactive) |
| Cn1ccnc1S [Methimazole] | 1.02 (inactive) |
| S=c1[nH]cnc2nc[nH]c12 [Mercaptopurine] | 0.997 (inactive) |
| Clc1ccc(CO/N=C(\Cn2ccnc2)c2ccc(Cl)cc2Cl)c(Cl)c1 [Oxiconazole nitrate] | 1.01 (inactive) |
| CCN(CC)CCNC(=O)c1cc(Br)c(N)cc1OC [Bromopride] | 1.03 (inactive) |
| COc1ccccc1OCC(O)COC(N)=O (centres undefined) [Methocarbamol] | 0.977 (inactive) |
